Reference: PMC5540273 (PLoS ONE, 2017)

Key:
Details in all cases: concentration: 1 μM, replicates: in singlicate; n = 1
BRSK1 = system: BRSK1
BRSK2 = system: BRSK2
BTK = system: BTK
BUB1 = system: BUB1
CAMK1B = system: CAMK1B
CAMK1D = system: CAMK1D
CAMK1G = system: CAMK1G
CAMK1 = system: CAMK1
CAMK2A = system: CAMK2A
CAMK2B = system: CAMK2B
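Also: KINOMEscan kinase panel screen.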

Row | Compound | %Inh (BRSK1) [%] | %Inh (BRSK2) [%] | %Inh (BTK) [%] | %Inh (BUB1) [%] | %Inh (CAMK1B) [%] | %Inh (CAMK1D) [%] | %Inh (CAMK1G) [%] | %Inh (CAMK1) [%] | %Inh (CAMK2A) [%] | %Inh (CAMK2B) [%]
1 | Cl.O=S(=O)(c1cccc(F)c1)c1ccc(Nc2ncnc3cc(Br)sc23)cc1Cl [GSK306886] | 0 | 0 | 0 | 0 | 38 | 10 | 0 | 2 | 0 | 0
2 | NC(=O)c1sc(-n2cnc3ccccc32)cc1OCc1ccccc1F [GSK1024306] | 5 | 0 | 0 | 20 | 31 | 0 | 0 | 0 | 0 | 0
3 | CCc1nc(-c2cccc(C)c2)c(-c2ccnc(NC(=O)c3ccccc3)c2)s1 | 0 | 17 | 42 | 17 | 0 | 7 | 0 | 13 | 4 | 0
4 | Nc1n[nH]c2nnc(-c3ccccc3)cc12 [SB-517389] | 0 | 0 | 0 | 0 | 38 | 28 | 0 | 15 | 0 | 0
5 | Cc1ccc(O)cc1Nc1cc(C(F)(F)F)nc2ccc(-c3ccncc3)cc12 [GW630823] | 3 | 0 | 0 | 0 | 0 | 14 | 1 | 8 | 20 | 2
6 | Clc1ccc(-c2cc(-c3c[nH]nc3-c3ccccn3)ccn2)cc1 [GW681251] | 0 | 0 | 0 | 31 | 0 | 2 | 0 | 0 | 0 | 0
7 | CN1CCC(n2cnc(-c3ccc(F)cc3)c2-c2ccnc(NC3CCNCC3)n2)CC1 [SB-229482] | 0 | 0 | 10 | 17 | 28 | 0 | 2 | 0 | 0 | 0
8 | Cl.c1ccc(Cn2ccc3cc(Nc4ncnc5ccccc45)ccc32)cc1 [GW275568] | 0 | 20 | 0 | 0 | 34 | 27 | 8 | 24 | 9 | 0
9 | CN1c2ccc(-c3ccc(C(=O)NCCO)cc3)cc2-c2[nH]ncc2S1(=O)=O | 0 | 15 | 6 | 0 | 23 | 45 | 0 | 49 | 67 | 66
10 | N#Cc1ccc(Oc2ccc(Nc3ncnc4cc[nH]c34)cc2Cl)cc1 | 3 | 0 | 0 | 12 | 0 | 33 | 17 | 24 | 21 | 22
11 | Clc1cc(Nc2ncnc3cc[nH]c23)ccc1OCc1ccccn1 | 0 | 1 | 0 | 0 | 4 | 33 | 27 | 35 | 0 | 0
12 | Cl.c1ccc(Cn2ncc3cc(Nc4ncnc5ccccc45)ccc32)cc1 [GW273749] | 0 | 0 | 0 | 0 | 13 | 17 | 23 | 28 | 2 | 0
13 | CC(C)(C)c1ccc(-n2cnc3c(N)ncnc32)cc1 [SKF-97263] | 18 | 0 | 0 | 18 | 12 | 9 | 0 | 10 | 0 | 0
14 | O=C(Nc1ccccc1F)NC1CCN(c2ccnc(Nc3ccc(F)cc3)n2)C1 (centres unmarked) [GSK1379722] | 17 | 0 | 12 | 44 | 0 | 0 | 0 | 0 | 0 | 0
15 | CC(C)(C)OC(=O)NC1CCCN(c2cc(-c3ccc4c(N)n[nH]c4c3)nc(N)n2)C1 (centres unmarked) [GSK2286096] | 0 | 0 | 0 | 0 | 25 | 21 | 11 | 16 | 0 | 0
16 | C[C@@H]1CCN(C(=O)CO)C[C@@H]1N(C)c1ncnc2[nH]ccc12 | 13 | 0 | 0 | 0 | 29 | 0 | 0 | 0 | 0 | 0
17 | Nc1nccc2scc(-c3ccc4c(c3)CCN4C(=O)Cc3cc(F)ccc3F)c12 [GSK2587663] | 4 | 0 | 0 | 45 | 27 | 21 | 4 | 29 | 0 | 0
